In all, about 33,000 sequences were measured (“E-score (-0.5 to 0.5)”: median about -0.016, highest 2% from about 0.31 on). What follows is part of a selection rich in the highest values, with near analogues and random picks from the rest.
Target: Cst6 (UniProt P40535)
Assay: PBM E-score (8-mer binding enrichment) (E-score (-0.5 to 0.5)); higher = stronger / more preferred TF binding
Conditions: protein concentration: 200 nM; construct: GST-DNA-binding domain
Method: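 Universal 'all 10-mer' protein binding microarrays (Agilent AMADID 015681) probed with GST-tagged S. cerevisiae TFs (full-length or DBD) made by in vitro transcription/translation (PURExpress), about 100-200 nM. Bound TF was detected with fluorescent anti-GST. Each ungapped 8-mer (which stands for itself and its reverse complement) is scored by the PBM enrichment score (E-score), a modified Wilcoxon-Mann-Whitney statistic from -0.5 to +0.5, computed with the Universal PBM Analysis Suite. Scale: above 0.35 generally sequence-specific binding.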

Sequence of UniProt P40535 (P40535 whole entry): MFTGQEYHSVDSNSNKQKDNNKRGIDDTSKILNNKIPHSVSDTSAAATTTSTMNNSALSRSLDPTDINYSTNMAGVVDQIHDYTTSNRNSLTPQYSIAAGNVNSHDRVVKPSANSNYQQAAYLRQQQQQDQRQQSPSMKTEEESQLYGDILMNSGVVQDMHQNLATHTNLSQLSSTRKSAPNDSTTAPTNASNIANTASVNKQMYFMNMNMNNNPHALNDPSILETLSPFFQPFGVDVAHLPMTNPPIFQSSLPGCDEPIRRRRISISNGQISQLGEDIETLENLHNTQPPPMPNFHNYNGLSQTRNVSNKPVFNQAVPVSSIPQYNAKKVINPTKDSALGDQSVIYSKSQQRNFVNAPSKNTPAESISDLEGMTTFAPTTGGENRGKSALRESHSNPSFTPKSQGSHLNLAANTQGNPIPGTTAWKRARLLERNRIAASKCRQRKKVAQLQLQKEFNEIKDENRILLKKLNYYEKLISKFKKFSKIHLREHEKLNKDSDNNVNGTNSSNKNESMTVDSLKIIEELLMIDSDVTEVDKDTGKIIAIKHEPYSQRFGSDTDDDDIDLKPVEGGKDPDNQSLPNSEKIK

Row | Sequence | PBM E-score
1 | GCATTACA | 0.187
2 | CCACCGAC | -0.163
3 | GCGTGACA | 0.255
4 | AAGGAGAG | -0.258
5 | GGGCCGCA | -0.0641
6 | GCAGTCGC | -0.0904
7 | CAATGCCA | -0.0721
8 | AGTCAAAT | 0.0827
9 | ACGGCAAT | 0.329
10 | CCTCCCTC | -0.162
11 | CGATGACA | 0.383
12 | ATGGCCCA | -0.0308
13 | AAGTCATG | 0.185
14 | CCTCATCC | -0.272
15 | ATGCCGAA | 0.0887
16 | CTTAGCAA | -0.0618
17 | GACACTAC | 0.0584
18 | ATGAGGTG | 0.174
19 | ACGTAAGC | 0.381
20 | ACGACGCA | 0.145
21 | AATGATGC | 0.347
22 | AATTGGCG | 0.198
23 | CGGCCTCA | -0.0129
24 | CCATGGAA | -0.0645
25 | ATCGGAGA | -0.197
26 | CGTCACGC | 0.441

Row | Sequence | PBM E-score
27 | CGTTTAAG | 0.0111
28 | ATCACTTA | 0.194
29 | ATGTCAAC | 0.251
30 | ACCGTCCA | -0.185
31 | AGCTGAGA | -0.101
32 | ATATAACG | 0.267
33 | CAGTGCAA | 0.0823
34 | ACGTTATG | 0.333
35 | TTAATTAA | 0.0995
36 | ACGCAATG | 0.24
37 | CGATTACC | -0.107
38 | CCGTACTC | -0.113
39 | GTCTGGGA | -0.281
40 | AGGTCACT | -0.0496
41 | AGCCGACA | -0.162
42 | GGTCATGA | 0.239
43 | CGTGACAA | 0.108
44 | TGTAATAA | 0.329
45 | ATAATATG | 0.273
46 | GTCTTAAC | 0.14
47 | TCGGCACA | -0.0165
48 | CATATATC | 0.121
49 | AAGACATA | 0.0804
50 | ACGTACGG | 0.149
51 | TCATGTCA | 0.382
52 | AGATTCAC | -0.122

Row | Sequence | PBM E-score
53 | CACGCGGC | 0.279
54 | CACGCCCA | -0.21
55 | CCTCACAG | -0.0712
56 | AGATGATA | 0.211
57 | TGACGTCA | 0.5
58 | ATGAGGTA | 0.312
59 | GAATGACA | 0.259
60 | AATTATCT | 0.161
61 | GGAGTTTA | 0.00491
62 | CATGCGAA | 0.111
63 | AGACCGTC | -0.127
64 | GGAAAAGA | 0.0532
65 | CATATAAA | 0.236
66 | AGAACCGA | -0.127
67 | AAAGATAG | -0.026
68 | AATAATCA | 0.209
69 | CCACGTCC | -0.214
70 | ACCATGAT | 0.146
71 | ACAACCAC | 0.133
72 | CTTACGCC | 0.193
73 | CTCAGGCC | -0.258
74 | GTACATAA | 0.085
75 | CTATAATA | 0.0135
76 | ATTGAGCG | -0.0477
77 | ATACAGCC | -0.059
78 | ATTAAGAC | -0.0411

Row | Sequence | PBM E-score
79 | GCCATCAC | 0.0711
80 | GCCGTATA | 0.367
81 | TCTGGCCA | -0.0762
82 | CGACCCCG | -0.235
83 | GCGACTAA | 0.0201
84 | AGCAGTGG | -0.048
85 | ACTTGCGC | -0.0133
86 | CCCACGGG | -0.214
87 | AGCTCCGA | -0.145
88 | ATTAAAAC | 0.213
89 | ACACCAAA | 0.212
90 | AAAGCGGC | 0.151
91 | CCTGGGGA | -0.402
92 | ACCGGGAG | -0.317
93 | GATGTCAC | 0.448
94 | AATGTCAG | -0.00168
95 | AATGTCAA | 0.102
96 | ACTTCGTA | -0.0634
97 | CAACGTCC | -0.263
98 | GTCATCAA | 0.385
99 | ACGGTTCC | -0.0941
100 | ATCTGCTG | 0.0566
101 | CATCATCC | 0.345
102 | CATTAGCG | -0.0563
103 | TAACGTTA | 0.149
104 | CCATTGCA | 0.024

Row | Sequence | PBM E-score
105 | ACATGACA | 0.274
106 | CTGGACTA | -0.267
107 | CAGCAGTC | -0.258
108 | AGTCACGC | -0.07
109 | GCTAGTAA | 0.0344
110 | GTGACATA | 0.471
111 | CAATATTC | -0.0581
112 | ATAATGAT | 0.334
113 | AGGTCAAT | 0.0479
114 | AAGTGAAA | 0.193
115 | AGGGCGCA | -0.0682
116 | CATTCTGC | 0.0305
117 | GCGTAATA | 0.296
118 | CGTCAAGC | 0.0721
119 | AGACAAGG | -0.181
120 | ATTATAAG | 0.182
121 | CCTCGTCG | -0.0925
122 | AGTAATAC | -0.0264
123 | ATATGATG | 0.333
124 | ACGGCGTG | 0.314
125 | TACGTTAA | 0.189
126 | GTGTCATA | 0.249
127 | CGCCAGTA | -0.0657
128 | CGCTGACC | -0.0695
129 | TGCCAAAA | 0.0693
130 | AGCTGACT | -0.0426

Row | Sequence | PBM E-score
131 | AACATCCT | -0.0218
132 | TACCTACA | 0.0531
133 | GGGATGTA | -0.0844
134 | CGTCACAA | 0.4
135 | AGACGTAT | 0.144
136 | ACCGTCAT | 0.418
137 | ACATGACG | 0.435
138 | CAGTGTGA | 0.158
139 | CGTCAACC | 0.377
140 | AGACGTAC | -0.0375
141 | CCGCAGCA | 0.0617
142 | AATGATAT | 0.322
143 | AGAAAGCT | 0.0476
144 | AGAAAAGG | 0.0591
145 | GCGCGTCA | 0.381
146 | TGACGCCA | 0.466
147 | AATAATAC | 0.197
148 | CGGGCGTC | -0.0942
149 | CAAACGCG | 0.0743
150 | ACTCAAGT | -0.053
151 | ACGTATGA | 0.432
152 | GACGTTAC | 0.315
153 | AGTGGGTG | 0.0423
154 | CTACGTCA | 0.493
155 | AGGCCCAC | -0.378
156 | CATGTCAC | 0.36

Row | Sequence | PBM E-score
157 | CACTAATA | 0.211
158 | ACTATTGA | 0.202
159 | AATGACGG | 0.35
160 | GGCCGCTA | -0.232
161 | ATAGTGAC | 0.392
162 | ATACATCA | 0.398
163 | ATATAAAT | 0.321
164 | ATGTCATC | 0.432
165 | ATCAAATA | 0.0992
166 | CAAGTGCC | 0.0401
167 | GCGATTAC | 0.184
168 | GCTTTAAC | 0.135
169 | CCTCAGAA | -0.0484
170 | AATGATCC | 0.026
171 | AGTCGCAG | -0.192
172 | GTCACTTA | 0.331
173 | GTAACGTA | 0.302
174 | GGAGCAGA | -0.114
175 | CATCGTCA | 0.372
176 | TCACCAAA | 0.326
177 | CCGTTATA | -0.00095
178 | GCACGGCA | 0.353
179 | AACGAAAT | 0.156
180 | CTAATCAA | 0.205
181 | CACACAGG | 0.0469
182 | ACGCTCAT | 0.114

Row | Sequence | PBM E-score
183 | AGATCACT | 0.181
184 | GAGATGTA | 0.0936
185 | GACGTCAC | 0.495
186 | TCAATCGA | 0.249
187 | CTTATTAA | 0.141
188 | ACAGGGGA | -0.218
189 | AATACGGG | -0.0401
190 | AATGCGGC | 0.266
191 | AATGTCAC | 0.308
192 | CGGCATAA | 0.135
193 | AACGTAAG | 0.306
194 | AGCGTCAA | 0.269
195 | CGATGTAA | 0.117
196 | TCCTAGCA | -0.162
197 | CGATGACG | 0.48
198 | ACGTAATC | 0.484
199 | CAATGATG | 0.391
200 | AATTATGA | 0.359
201 | CGGGCGAC | -0.319
202 | TTCATAAA | 0.212
203 | AGAGCTCA | -0.192
204 | CCTAACAG | 0.00445
205 | TAACGAAA | 0.27
206 | GTCGCCCA | -0.192
207 | TATGCTAA | 0.0861
208 | GTTACGTA | 0.46

Row | Sequence | PBM E-score
209 | ATTACGGG | 0.00617
210 | AAGCGTCC | -0.0893
211 | GTCTCTTA | -0.00905
212 | AAGACGAG | -0.203
213 | ATTTGTGG | 0.0944
214 | AGGGAAGG | -0.28
215 | AAAGGGGC | -0.196
216 | AGATTACT | 0.144
217 | GGCTACAC | -0.0907
218 | AACTGAGC | -0.152
219 | GCTACGTA | 0.213
220 | ATGACTCA | 0.309
221 | GTAATAGA | 0.0316
222 | AAACTCAC | 0.0463
223 | AATCATCT | 0.114
224 | AGTGACCC | -0.164
225 | GTGACGCA | 0.471
226 | CATCTAAA | 0.194
227 | CACGTCAG | 0.449
228 | TGGTCACA | 0.0201
229 | ATAGCTGA | -0.204

Source: the supplement of paper PMC3334620
